Among all 4,300 compounds or so, about 60 (1%) were called active. The sample holds actives, similar compounds and a random draw of the others, so the mix is not that of the screen. A number with no mark means an inactive call.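 How the source made its calls: active means inhibition of labelled peptide binding to the formyl peptide receptor of at least 65%; inactive means the rest.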

Results on 53 compounds are retold here after PubChem BioAssay AID362 (NMMLSC, 2006).

In this assay the target is fMet-Leu-Phe receptor (Homo sapiens) (UniProt P21462). In words: FPR binders displacing fluorescent formyl peptide, primary screen, U937-FPR cells, fMLFK-FITC, flow cytometry (AID 362).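 On inhibition: plate controls were buffer control wells for no effect and unlabeled fMLFF blocking peptide for full effect; higher means less cell fluorescence so more probe displaced.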 The following applies: fMLFK-FITC displacement; hits give high values, concentration not given here.
Sequence of fMet-Leu-Phe receptor (Homo sapiens) (P21462 whole entry, looked up): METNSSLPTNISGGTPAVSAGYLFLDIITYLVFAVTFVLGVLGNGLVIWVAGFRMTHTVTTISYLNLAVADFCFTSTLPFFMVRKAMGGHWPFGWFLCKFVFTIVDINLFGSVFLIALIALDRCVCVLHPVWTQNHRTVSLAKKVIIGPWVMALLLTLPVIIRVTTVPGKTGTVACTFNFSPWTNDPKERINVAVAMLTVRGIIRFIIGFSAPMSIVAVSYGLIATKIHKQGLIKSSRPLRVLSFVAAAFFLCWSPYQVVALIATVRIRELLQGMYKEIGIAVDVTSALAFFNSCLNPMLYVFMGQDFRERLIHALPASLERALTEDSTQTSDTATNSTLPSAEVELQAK
As usually defined, the inhibition is the percentage by which the read-out fell short of the control. For the compound `CCCCNC(=O)C1CCN(S(=O)(=O)N(CC(C)C)CC(C)C)CC1`, the inhibition entry was “inactive”.

With `CCCOCCOC(=O)C1=C(C)NC2=C(C(=O)C(C(=O)OC)C(C)C2)C1c1cccc(OC)c1` (stereo not drawn), the inhibition is 37.6%.

For `CCCCCOC(=O)c1cccc(N2C(=O)C3C4CCC(C4)C3C2=O)c1` (stereo not drawn), the inhibition entry is “inactive”.

For the compound `CC(C)C(C(=O)O)n1c(O)c(C2=c3cc(Br)ccc3=NC2=O)sc1=S` (stereo not drawn), the inhibition is 95.3% (active).

Take `CCCc1cc2c(=O)c(-c3nc4ccccc4s3)c(C)oc2cc1OC(C)=O`: the inhibition entry is “inactive”.

For the compound `CCc1cc(=O)oc2cc(OCC(=O)OC)c(Cl)cc12`, the inhibition result was “inactive”.

Turning to `O=C(COc1ccc(Cl)cc1)Oc1ccc2c3c(c(=O)oc2c1)CCC3`, the inhibition was 29.6%.

On to `Cc1ccc(C2C3=C(CC(C)(C)CC3=O)Nc3[nH]n(-c4ccccc4)c(=O)c32)cc1` (stereo not drawn), for which the inhibition was 65.6% (active).

Regarding `N#CC1=C(SCC(=O)Nc2ccc(Br)cc2)NC(=O)C(C#N)C12CCCCC2` (stereo not drawn), the inhibition was 79.2% (active).

In the case of `CCOC(=O)c1c(NC(=O)C2C3C=CC(C3)C2C(=O)O)sc2c1CCCCCC2` (stereo not drawn), the inhibition is 16.4%.

With `CCCc1ccc(Oc2c(C(F)(F)F)oc3cc(OC(C)=O)ccc3c2=O)cc1`, the inhibition is 46.4%.

Regarding `CC1CCC(C(C)C)C(OCC(O)CN2CCC(CN3C(=O)c4cccc5cccc(c45)C3=O)CC2)C1` (stereo not drawn), the inhibition was 93.4% (active).

For the compound `Cc1ccc2nc3c(cc(C(=O)NCc4ccco4)c(=N)n3C3CCCC3)c(=O)n2c1`, the inhibition result is “inactive”.

In the case of `CCOC(=O)c1c(NC(=O)C2CCCCC2C(=O)O)sc2c1CCC(C(C)(C)CC)C2` (stereo not drawn), the inhibition is 21%.

With `CCSCCOC(=O)C1=C(C)NC2=C(C(=O)C(C(=O)OC)C(C)C2)C1c1c(F)cccc1Cl` (stereo not drawn), the inhibition result was “inactive”.

Consider `CC(C)CN(CC(C)C)S(=O)(=O)c1ccc(C(=O)Nc2cccc(-c3nc4ccccc4[nH]3)c2)cc1`, for which the inhibition was 4.7%.

For the compound `COc1cccc(C(C2C(=O)CC(C)(C)CC2=O)C2C(=O)CC(C)(C)CC2=O)c1`, the inhibition is 53.4%.

Take `CCOC(=O)c1c(-c2ccc(OC)cc2)csc1NC(=O)C1CCCCC1C(=O)O` (stereo not drawn): the inhibition was 3%.

As to `CCOc1ccc2c(c1)C(C)=CC(C)(C)N2C(=O)C(C)N1C(=O)c2ccccc2C1=O` (stereo not drawn), the inhibition entry is “inactive”.

For the compound `COc1ccc(N2C3=C(C(=O)CC(C)(C)C3)C(c3ccc(F)cc3)C3=C2CC(C)(C)CC3=O)c(OC)c1`, the inhibition entry is “inactive”.

`Cc1cc(NC(=O)CSc2nc3ccccc3c(=O)n2CC2CCC(C(=O)NCCc3ccccc3)CC2)no1` (stereo not drawn): the inhibition result is “inactive”.

With `CCCc1cc2c(=O)c(-c3nc(C)cs3)c(C)oc2cc1OC(C)=O`, the inhibition was 72.7% (active).

As to `CCN(CC)CCOC(=O)NCC1CC(C(C)=O)C1(C)C` (stereo not drawn), the inhibition was 8.3%.

Regarding `CCOC(=O)C1CCC(CN(Cc2ccc(Cl)cc2)S(=O)(=O)c2ccc([N+](=O)[O-])cc2)CC1` (stereo not drawn), the inhibition entry was “inactive”.

Turning to `CCOC(=O)Oc1ccc2c(=O)c(Oc3cccc(C)c3)c(C(F)(F)F)oc2c1`, the inhibition result is “inactive”.

For `CCCCN(C)Cc1c(O)ccc2c3c(c(=O)oc12)CCC3`, the inhibition was 9.8%.

On to `CCCc1cc2c(=O)c(-c3cc4ccccc4o3)coc2cc1OC(C)=O`, for which the inhibition is 33.7%.

Regarding `COc1cc(C2C(C(=O)OC3CCCCC3)=C(C)NC3=C2C(=O)CC(C)(C)C3)cc(Cl)c1O` (stereo not drawn), the inhibition was 10.9%.

Turning to `O=S(=O)(NC1CCCC1)c1cccc2nsnc12`, the inhibition entry is “inactive”.

Consider `CCCCCCOC(=O)C1=C(C)NC(=O)NC1c1cc(OC)c(O)c(OC)c1` (stereo not drawn), for which the inhibition entry is “inactive”.

`CC(=O)c1ccc(N2CCN(C(=O)c3cn(CC(C)C)c(=O)c4c3c3ccccc3n4C)CC2)cc1`: the inhibition is 2.2%.

With `Cc1ccccc1C(=O)NC1(C(F)(F)F)C(=O)Nc2c1c(=O)[nH]c(=O)n2-c1ccc(F)cc1` (stereo not drawn), the inhibition was 12.2%.

Turning to `CCOc1cc(C2C(C(=O)OC3CCCCCC3)=C(C)NC3=C2C(=O)CC(C)(C)C3)cc([N+](=O)[O-])c1O` (stereo not drawn), the inhibition was 40.2%.

Consider `CC1=C(C(=O)OC2CCCCC2)C(c2cccc(O)c2)C2=C(CC(C)(C)CC2=O)N1` (stereo not drawn), for which the inhibition was 20.5%.

As to `O=C(O)C12CC3CC(C1)CC(n1cnc([N+](=O)[O-])n1)(C3)C2`, the inhibition result is “inactive”.

As to `Cc1cc(C)c(S(=O)(=O)NCC2CCC(C(=O)NCC3CCCO3)CC2)c(C)c1` (stereo not drawn), the inhibition result was “inactive”.

Turning to `Cc1cc(C)c(S(=O)(=O)NCC2CCC(C(=O)NCCc3ccc(Cl)cc3)CC2)c(C)c1` (stereo not drawn), the inhibition was 18.5%.

On to `CCOc1cc(C(C2=C(O)CC(C)(C)CC2=O)C2=C(O)CC(C)(C)CC2=O)ccc1OC(=O)c1cccc(OC)c1`, for which the inhibition is 80.2% (active).

Turning to `COc1cc2c(C(=O)N(C)c3cccc(C(F)(F)F)c3)cn(CC(C)C)c(=O)c2cc1OC`, the inhibition entry was “inactive”.

Take `CCSCCOC(=O)C1=C(C)NC2=C(C(=O)C(C(=O)OC)C(C)C2)C1c1cccc(F)c1` (stereo not drawn): the inhibition was 5.8%.

Regarding `O=C(CSc1nc(-c2ccccc2)nc2c1CCCC2)N1CCCCC1`, the inhibition was 86.8% (active).

Regarding `CC1(C)CC(=O)C(C(c2ccc3ccccc3c2)C2C(=O)CC(C)(C)CC2=O)C(=O)C1`, the inhibition is 80.9% (active).

With `CC(=O)N1CCCc2cc(S(=O)(=O)NC(C(=O)Nc3nc4ccc(C)cc4s3)C(C)C)ccc21` (stereo not drawn), the inhibition entry was “inactive”.

`CC(=O)Oc1ccc2c(=O)c(Oc3ccccc3)c(C(F)(F)F)oc2c1`: the inhibition was 97.6% (active).

Regarding `CCCCOc1cc(OCCCC)c2c3c(c(=O)oc2c1)CCCC3`, the inhibition entry was “inactive”.

As to `CCOC(=O)c1c(NC(=O)C2C3CCC(C3)C2C(=O)O)sc(C)c1-c1ccc(Cl)cc1` (stereo not drawn), the inhibition was 45.9%.

As for `COc1cc(C2NC(=O)NC(C)=C2C(=O)OC2CCCCCC2)ccc1O` (stereo not drawn), the inhibition result was “inactive”.

In the case of `COc1ccc(C(C2C(=O)CC(C)(C)CC2=O)C2C(=O)CC(C)(C)CC2=O)cc1OC`, the inhibition was 24.6%.

With `CCOC(=O)c1cccc(N2C(=O)C3C(C2=O)C2C=CC3C23CC3)c1` (stereo not drawn), the inhibition is 5.1%.

For `CCOC(=O)C1CCN(C(=O)c2cn(CC(C)C)c(=O)c3cc(OC)c(OC)cc23)CC1`, the inhibition is 11.2%.

`CC(C)CC(C(=O)OCC(=O)c1ccc(Cl)cc1)N1C(=O)c2ccccc2C1=O` (stereo not drawn): the inhibition entry was “inactive”.

On to `COc1cc(C2C(C(=O)OC3CCCCC3)=C(C)NC3=C2C(=O)CCC3)cc(Cl)c1O` (stereo not drawn), for which the inhibition is 24.3%.

For the compound `CCOC(=O)C1=C(C)NC2=C(C(=O)C(C(=O)OC)C(C)C2)C1c1ccccc1OC(C)C` (stereo not drawn), the inhibition is 10.1%.
